From publication PMC7819943, “Rice protein-binding microarrays: a tool to detect cis-acting elements near promoter regions in rice”
Whole data set: some 68,000 sequences, median “fluorescence intensity (a.u.)” near 9,100, cut for the highest 2% near 16,000. The list comes from a sample in which the highest values are over-represented; it also holds similar and randomly drawn sequences.

Molecular target: OsWRKY34 (Oryza sativa, UniProt Q0JBA9 1-250)
Assay: protein-binding microarray (RPBM); PBS, 2% BSA, 51.3 ng/ul salmon testes DNA, 50 uM zinc acetate, 200 nM TF, 25 C, 1 h; high values mean tight binding
Conditions: protein: recombinant; tags: N-terminal polyhistidine and DsRed monomer fusion (pET32a); label: CyDye5-dUTP incorporated in the synthesized complementary strand; 3' TTTTT single-stranded linker to array surface; dsDNA, one strand shown
Outline: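 In PBS with 2% BSA, salmon testes DNA and 50 µM zinc acetate, 200 nM protein was incubated on a custom Agilent array at 25 °C for 1 h and then washed off. The array had been made double-stranded by primer extension with Cy5-dUTP and blocked with 2% BSA. The proteins were transcription factors fused N-terminally to polyhistidine and DsRed, expressed in E. coli BL21-CodonPlus and purified on Ni–NTA. The binding signal is per-feature fluorescence intensity (arbitrary units) from an Axon 4000B scanner.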

Chain of OsWRKY34 (Q0JBA9 entry or part of it): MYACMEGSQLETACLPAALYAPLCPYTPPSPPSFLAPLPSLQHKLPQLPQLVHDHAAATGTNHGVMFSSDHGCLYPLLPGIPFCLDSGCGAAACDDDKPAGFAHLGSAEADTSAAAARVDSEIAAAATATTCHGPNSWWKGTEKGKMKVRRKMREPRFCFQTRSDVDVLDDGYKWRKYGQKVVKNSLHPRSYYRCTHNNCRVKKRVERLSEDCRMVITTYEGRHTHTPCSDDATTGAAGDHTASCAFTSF

Sequence	binding signal
CCTCATGATGATGCCGAACGTCTCGACATTGACCGCGCCCCGGAGTCACCTAGTGCAG	9370 fluorescence intensity (a.u.)
AGGGGAGGTAGGTAAGAAGATTGAACAGTGGAGGGTTGTACGGAGTCACCTAGTGCAG	9840 fluorescence intensity (a.u.)
GCTGCTCGGATTTGATTGATTGATTGATTGGCGGGTGGTCCGGAGTCACCTAGTGCAG	8590 fluorescence intensity (a.u.)
GATGTTCCTGGCCGTGATCGAGCTCCTGCGTTCTTGCTTACGGAGTCACCTAGTGCAG	10400 fluorescence intensity (a.u.)
ATTGTTTTTATAGGGGAGGGGAGGCGGGATCGAGCCCGGGCGGAGTCACCTAGTGCAG	15100 fluorescence intensity (a.u.)
CCGGGTCACACATCCCCTCATACTCGGGCCTTGTTTAGTTCGGAGTCACCTAGTGCAG	8740 fluorescence intensity (a.u.)
CCCTCCTTCCCTTTTAGTGGGTCTGTTTTCTTGGAGCGCGCGGAGTCACCTAGTGCAG	8600 fluorescence intensity (a.u.)
TTGATTTTGCTCGTGGTGTGTGTTTGTGTTTGGTATGGTTCGGAGTCACCTAGTGCAG	18400 fluorescence intensity (a.u.)
AATGGCTAGCGTATAATCTGTCTTGGAATCACTTTGCTGCCGGAGTCACCTAGTGCAG	8120 fluorescence intensity (a.u.)
GTGGGCAGCGGCGGCGGCCGGTGGGAGGAGGGGAAGCATGCGGAGTCACCTAGTGCAG	8380 fluorescence intensity (a.u.)
AATGTATGACGCCGTTGACTTTTTATCAAACGTTTGACCACGGAGTCACCTAGTGCAG	34800 fluorescence intensity (a.u.)
CTTCTCTCCTCTCCGCTGTGGTTTCTTGCTGGTTCTTGGACGGAGTCACCTAGTGCAG	10400 fluorescence intensity (a.u.)
ACACCGTTGACTTTTTAGCACGTGTTTGACCGTTCACCTTCGGAGTCACCTAGTGCAG	26900 fluorescence intensity (a.u.)
GGCGAGCGCGTCGTGGAGGGCGGGGAGGGAGTCGGGCTGGCGGAGTCACCTAGTGCAG	14400 fluorescence intensity (a.u.)
CCTCGTTTTTTTTTTTGGGTTCATCTCGTGTGTTCCGTGACGGAGTCACCTAGTGCAG	18400 fluorescence intensity (a.u.)
TTATACTTTCTCTTTTTTTCACGTGTATATTTTCTAAACCCGGAGTCACCTAGTGCAG	9610 fluorescence intensity (a.u.)
CCATTACCAGAACAGAACAGCAGGTTTTAACCTAACATTCCGGAGTCACCTAGTGCAG	8110 fluorescence intensity (a.u.)
TGATGTCTTATCTCGGGTCTCATCTTTTCGCTTATGCTTACGGAGTCACCTAGTGCAG	8990 fluorescence intensity (a.u.)
TTTGTTTGGTAAAATTTTTGGTGGGGATTGGAGTTGGAAACGGAGTCACCTAGTGCAG	9440 fluorescence intensity (a.u.)
TACGAGCTTCTCCTCCTCCGCTGGTCATCATCCTACCTGTCGGAGTCACCTAGTGCAG	8440 fluorescence intensity (a.u.)
ACATGTGGAGGGAACAGGGCGTGGAATCAAGGGTCGGGATCGGAGTCACCTAGTGCAG	8290 fluorescence intensity (a.u.)

Sequence	binding signal
GCCTCTGTTCTTCCACTCATTATTATCATTTGCAGCTCCGCGGAGTCACCTAGTGCAG	10400 fluorescence intensity (a.u.)
GACCGCTTCACCCGCCCAATCAAAACCGTCCATCCATCCCCGGAGTCACCTAGTGCAG	10300 fluorescence intensity (a.u.)
CCCACACGCGCTCCATGCATCTCCACCACGCTCCATGTGTCGGAGTCACCTAGTGCAG	11000 fluorescence intensity (a.u.)
AGGGAGAGTGTGGGTGCGTGGGGCATATGGTGGTGCGGTGCGGAGTCACCTAGTGCAG	9950 fluorescence intensity (a.u.)
TGTCTTGGTCTTGTGGCGTTTATTGTTGCCGTCTGAGCGACGGAGTCACCTAGTGCAG	11000 fluorescence intensity (a.u.)
CTGTTGGTCAATCGCCGAACTTACCGCCGCGCCGGCCATGCGGAGTCACCTAGTGCAG	9410 fluorescence intensity (a.u.)
AAATTTATTGTTTGGCTGGAAGACGTGGGGTTTTAAGAGGCGGAGTCACCTAGTGCAG	8370 fluorescence intensity (a.u.)
TCATTTGATTTATTGTTAAATATATTTTTATGTATACATACGGAGTCACCTAGTGCAG	8550 fluorescence intensity (a.u.)
GCTGTCGTCCCTGCTGTTCTTGGTGTGCTTCTTCACTGTCCGGAGTCACCTAGTGCAG	13600 fluorescence intensity (a.u.)
CTCTCTGTGTGTGTGTTTGCTTTCTTGGGCTGTATCGACTCGGAGTCACCTAGTGCAG	11800 fluorescence intensity (a.u.)
CGGGCGGGGCGGGGCGGGTTCGCTCGTCGGATGTGTGGATCGGAGTCACCTAGTGCAG	23900 fluorescence intensity (a.u.)
TTGGGTGGAGGATTTGGAATTTGACCGGTTGACTTAGGGTCGGAGTCACCTAGTGCAG	11900 fluorescence intensity (a.u.)
AGAGCGGGTGGGAGGCGAAGTAGACAGGGGCGGGGCGCATCGGAGTCACCTAGTGCAG	15700 fluorescence intensity (a.u.)
TATCCACATACCACCTCTCCATTGGACCACAGTTTCTCTCCGGAGTCACCTAGTGCAG	8340 fluorescence intensity (a.u.)
CTTCGATTGGTTTGTTGGTTTGACTGGAATTCGGATGGATCGGAGTCACCTAGTGCAG	10100 fluorescence intensity (a.u.)
GCGCGCCGCGCTCACGGGTGGGTCAAGGCAAGGGGAAGGGCGGAGTCACCTAGTGCAG	9400 fluorescence intensity (a.u.)
ATTTGATACTTCTCTCGCCTTTCTTTATTATTCTCCCGCTCGGAGTCACCTAGTGCAG	8420 fluorescence intensity (a.u.)
TCACGCATCGGCGCCGCCCTCCGGCCAGCAGCGACTCGCCCGGAGTCACCTAGTGCAG	44600 fluorescence intensity (a.u.)
CGGTTGACTTTTTTTTTCTAATAAGCCAAAACGGCTTATTCGGAGTCACCTAGTGCAG	18800 fluorescence intensity (a.u.)
CCCACCGCTCCTCCGCGCCACGCTTCCTCGCCGCGCGCGCCGGAGTCACCTAGTGCAG	8390 fluorescence intensity (a.u.)
TCATCTGCTCCAAATTAAGCATTGCATCATCTACTCTGCCCGGAGTCACCTAGTGCAG	8390 fluorescence intensity (a.u.)
